This is an account of results in PubChem BioAssay (NCI).

Where “and” joins values, the source holds several entries; their conditions need not be identical. Identical values can stand only once. About 83,000 compounds went through this panel and 20% of them were active in at least one assay; those are over-represented in the sample as a whole.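 Plates (96-well) were seeded with cells, treated with compound at one concentration, and incubated for 48 hours before percent growth was determined.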 Calls of active or inactive are those of the source. Rule for the calls: active = growth percent below 10; inactive = the rest.

What all share (experiment): NCI-60 one-dose screen, 48 h (100 = growth as untreated, 0 = no growth, -100 = all killed)
For one assay, the system named is HT29 colon. Conditions: 10 µM.
A further assay has as its system SNB-75 CNS. The following applies: 10 µM.
The next assay has as its system SNB-19 CNS. The following applies: 10 µM.
For a further assay, the system named is U251 CNS. Conditions: 10 µM.
The next assay deals with PC-3 prostate. The following applies: 10 µM.
The next assay has as its system SK-MEL-5 melanoma. The following applies: 10 µM.
Another assay has as its system UACC-62 melanoma. The following applies: 10 µM unless noted.
The test system of another assay is LOX IMVI melanoma. Conditions: 10 µM.
The next assay has as its system SK-MEL-28 melanoma. Conditions: 10 µM.
Another assay concerns SK-MEL-2 melanoma. The following applies: 10 µM.
A further assay relates to UO-31 renal. The following applies: 10 µM.
The test system of a further assay is TK-10 renal. The following applies: 10 µM unless noted.
For the next assay, the system named is ACHN renal. The following applies: 10 µM.
The next assay relates to CAKI-1 renal. The following applies: 10 µM.
A further assay deals with HL-60(TB) leukemia. The following applies: 10 µM.
The subject of a further assay is CCRF-CEM leukemia. Conditions: 10 µM.
The next assay concerns EKVX NSCLC. The following applies: 10 µM.
Another assay concerns SN12C renal. Conditions: 10 µM.

Turning to `COC12c3c(C)cc(O)c4c(=O)occ(c34)C(=O)C1C13COC(=O)c4c(O)cc(C)c(c41)C(=O)C2C3OC(C)=O` (centres undefined), the growth in the assay with HT29 colon was 105% (inactive); with SNB-75 CNS, 89.6% (inactive); with SNB-19 CNS, 97.6% (inactive); with U251 CNS, 102% (inactive); in the assay on PC-3 prostate, 80.2% (inactive); with SK-MEL-5 melanoma it was 111% (inactive). Also, the growth with UACC-62 melanoma was 97.5% (inactive); in the assay with LOX IMVI melanoma, 104% (inactive); with SK-MEL-28 melanoma it was 91.6% (inactive); in the assay with SK-MEL-2 melanoma it was 81.5% (inactive); in the assay with UO-31 renal it was 91.5% (inactive); in the assay with TK-10 renal, 110% (inactive). The growth in the assay on ACHN renal was 100% (inactive); with CAKI-1 renal, 156% (inactive); in the assay with HL-60(TB) leukemia it was 100% (inactive); in the assay on CCRF-CEM leukemia, 96.2% (inactive).

Regarding `O=[N+]([O-])c1ccc(N2CCOCC2)c2c1no[n+]2[O-]`, the growth in the assay with HT29 colon is -29.3% (active); in the assay on SNB-75 CNS, -15.5% (active); with SNB-19 CNS, 28.8% (inactive); with U251 CNS it was 2.99% (active); with PC-3 prostate it was 10.9% (inactive); in the assay on SK-MEL-5 melanoma, 25.4% (inactive). Besides, the growth is -24.9% (active) in the assay with UACC-62 melanoma; -14.3% (active) in the assay on LOX IMVI melanoma; 49.3% (inactive) in the assay on SK-MEL-28 melanoma; -4.77% (active) in the assay on SK-MEL-2 melanoma; 46.5% (inactive) with EKVX NSCLC; 8.16% (active) in the assay with UO-31 renal. The growth with TK-10 renal was -0.265% (active); in the assay on ACHN renal it was 13.6% (inactive); with HL-60(TB) leukemia it was -16.7% (active).

For `NC(=O)c1cc([N+](=O)[O-])c(Cl)c([N+](=O)[O-])c1`, the growth was -7.93% (active) with HT29 colon; 98.6% (inactive) in the assay with SNB-75 CNS; 107% (inactive) in the assay on SNB-19 CNS; 69.4% (inactive) with U251 CNS; 62.2% (inactive) in the assay on PC-3 prostate; 107% (inactive) with SK-MEL-5 melanoma. In addition, the growth with UACC-62 melanoma was 100% (inactive); in the assay on LOX IMVI melanoma, 24.7% (inactive); in the assay on SK-MEL-28 melanoma, 118% (inactive); in the assay on SK-MEL-2 melanoma it was 154% (inactive); with EKVX NSCLC, 98.3% (inactive); with TK-10 renal, 84.1% (inactive). Further, the growth in the assay on ACHN renal is 92.7% (inactive); in the assay on CAKI-1 renal it was 87.6% (inactive); in the assay with HL-60(TB) leukemia, 20.1% (inactive); in the assay with CCRF-CEM leukemia, -32.4% (active).

Take `COC1CC2C=C(C)/C=C/C=C/C(=O)NC(c3ccccc3)C/C=C/CCC(O)CC(=O)C2=C1O` (centres undefined): the growth was -83.7% (active) in the assay on HT29 colon; -89.9% (active) in the assay with SNB-75 CNS; -27.1% (active) in the assay with SNB-19 CNS; -91.1% (active) in the assay on PC-3 prostate; -97.2% (active) in the assay with SK-MEL-5 melanoma; -89.3% (active) with UACC-62 melanoma. In addition, the growth in the assay on LOX IMVI melanoma is -91.6% (active); with SK-MEL-28 melanoma, -80.9% (active); with SK-MEL-2 melanoma it was -89.8% (active); in the assay with UO-31 renal, -95.7% (active); in the assay on TK-10 renal, -59.9% (active); with ACHN renal it was -93.3% (active). Further, the values for the growth in the assay on CAKI-1 renal and in the assay on HL-60(TB) leukemia were -88% (active) and -5.27% (active), respectively.

As to `COc1cc2c3cc1Oc1c(OC)c(OC)cc4c1C(Cc1ccc(cc1)Oc1cc(ccc1O)CC3N(C)CC2)N(C)CC4` (centres undefined), the growth in the assay with UACC-62 melanoma is -16.8% [100 µM] (active) and -81.7% [100 µM] (active); with TK-10 renal, 48% [100 µM] (inactive) and -100% [100 µM] (active).

As to `O=[P+](O)c1ccccc1`, the growth in the assay on HT29 colon is 118% (inactive); in the assay on SNB-75 CNS, 97.4% (inactive); in the assay on SNB-19 CNS it was 106% (inactive); in the assay with U251 CNS it was 104% (inactive); in the assay with PC-3 prostate it was 93.6% (inactive); in the assay on SK-MEL-5 melanoma, 106% (inactive). The growth in the assay on UACC-62 melanoma was 105% (inactive); in the assay with LOX IMVI melanoma it was 102% (inactive); with SK-MEL-28 melanoma it was 104% (inactive); in the assay with SK-MEL-2 melanoma, 109% (inactive); with EKVX NSCLC it was 115% (inactive); in the assay with TK-10 renal it was 117% (inactive). The results for the growth in the assay with ACHN renal, with HL-60(TB) leukemia and in the assay on CCRF-CEM leukemia were 102% (inactive), 106% (inactive) and 79.9% (inactive), respectively.

As to `C[CH2][Hg][S]c1ccccc1C(=O)O`, the growth is -59% (active) in the assay with HT29 colon; -43.7% (active) with SNB-75 CNS; 50.6% (inactive) in the assay with SNB-19 CNS; -6.81% (active) with U251 CNS; 55.8% (inactive) in the assay with PC-3 prostate; -68.3% (active) with SK-MEL-5 melanoma. For the same compound, the growth is -54.9% (active) with LOX IMVI melanoma; -87.5% (active) in the assay on SK-MEL-28 melanoma; -52.4% (active) with SK-MEL-2 melanoma; 63.6% (inactive) with EKVX NSCLC; -60.6% (active) with SN12C renal; -61.8% (active) in the assay with UO-31 renal. The growth is -94.2% (active) in the assay with TK-10 renal, -92.9% (active) in the assay on ACHN renal, -17.6% (active) with HL-60(TB) leukemia and -17.5% (active) in the assay on CCRF-CEM leukemia.
